Screening data as filed in PubChem.
The list is not random: actives were taken first. Their share in the collection is about 0.57%.
TcdB inh: blocks C. difficile toxin B glycohydrolase activity; P18177; TcdB glycohydrolase enzymatic assay, plate reader; inhibition, % at 9.99 µM; 350,000 tested, 0.24% active; in the data active = inhibition above about 10%
BioA inh: BioA (M. tuberculosis) enzyme inhibition. purified M. tuberculosis BioA enzyme, plate reader. inhibition, % at 9.99 µM. 360,000 tested, 0.096% active; in the data active = inhibition above about 40%
PrP UTR inh: suppresses PrP 5' UTR mRNA reporter expression | cell-based PrP 5' UTR mRNA reporter, plate reader | 340,000 tested, 0.35% active | inhibition, % (test concentration not listed); in the data active = inhibition above about 52%; note: 0 = median of the neutral control wells
Y pestis TopoI: Y. pestis Topo-I inhibition via cleavage products | Y. pestis Topo-I cleavage product accumulation, plate reader | activity, % at 10 µM | 360,000 tested, 0.064% active | AID 504884; in the data active = activity above about 50%, passing the limit was not always enough
* marks the source's active call; other numbers are inactive results; x = not tested or not shown.

SMILES	TcdB inh	BioA inh	PrP UTR inh	Y pestis TopoI
COc1ccc(C(=O)Nc2c(-c3cccs3)c(=O)c3ccccc3n2C)cc1	11.2*	x	-9.8	6.0
CCCNC(=O)Nc1ccc2c(c1)C(=O)N(C)[C@H]1CC[C@@H](CC(=O)NC3CCC3)O[C@H]1CO2	x	-5.7	x	x
COc1cc(/C=N/NC(=O)C2COc3ccccc3O2)ccc1O (stereo unspecified)	14.1*	x	-18.5	2.0
COCCNC(=O)C[C@@H]1C[C@@H]2c3cc(NS(=O)(=O)c4ccccc4)ccc3O[C@@H]2[C@@H](CO)O1	-0.5	0.6	x	x
CC(C)NC(=O)Nc1ccc2c(c1)C(=O)N([C@H](C)CO)C[C@@H](C)[C@H](CN(C)S(C)(=O)=O)OCCCC[C@H](C)O2	-0.6	-1.5	x	x
O=C(O)c1cccnc1SCc1ccccc1Cl	11.2*	-1.4	-16.6	5.8
Cc1noc(C)c1S(=O)(=O)Nc1ccc2c(c1)CC(=O)N([C@@H](C)CO)C[C@@H](C)[C@H](CN(C)C(=O)Nc1ccc(F)cc1)O2	0.6	17.2	x	x
CCCCn1c(=O)[nH]c(=O)c2c1nc(-c1ccsc1)n2Cc1ccccc1	x	-0.6	-17.4	59.0*
Cc1ccccc1S(=O)(=O)N1CCCc2nc(C)c(C)cc21	10.8*	x	x	x
O=C1NC(=O)C(=Cc2ccccc2[N+](=O)[O-])S1	1.8	3.6	-20.3	62.0*
COc1ccc(S(=O)(=O)Nc2ccc3oc(C)c(C(=O)O)c3c2)cc1	14.8*	-0.1	-5.8	-4.2
CC(=O)C(Sc1nccc(-c2cccs2)n1)C(C)=O	14.6*	-3.0	-25.4	-5.4
COc1ccc(CNC(=O)CSc2nc(-c3ccccc3)cc(-c3cccs3)c2C#N)cc1	x	-2.3	-45.4	-3.1
Cc1ccc(S(=O)(=O)NCCC(=O)NCc2ccccn2)cc1	1.3	x	-23.5	-3.6
CCC(=O)c1cn(CC(=O)Nc2cccc(C)c2C)c2ccccc12	14.1*	0.6	-21.5	3.2
C[C@@H]1CN([C@H](C)CO)C(=O)c2cccc(NC(=O)C3CC3)c2O[C@H]1CN(C)C(=O)Nc1ccc2c(c1)OCO2	1.2	-2.4	x	x
C/C(=N\NC(N)=S)c1ccc2c(c1)OCCO2	12.3*	x	-2.5	4.5
CCc1ccccc1NC(=O)CN1CCN(CC(=O)NCc2ccc(Cl)cc2)CC1	13.6*	4.3	1.8	15.8
CC(=O)c1ccc(C(=O)N(C)C2CCCN(Cc3ccccc3F)C2)s1 (stereo unspecified)	2.1	75.3*	0.8	-4.6
C#CCSc1nnc(-c2c[nH]c3ccccc23)n1C	0.5	-3.9	-12.4	-5.1
CC(C)OC(=O)c1cccc(C(=O)O)n1	11.5*	-0.3	-18.1	-2.6
Cc1noc(C)c1NC(=O)N(C)C[C@H]1OCCCC[C@H](C)Oc2ccc(NC(=O)c3ccccc3)cc2C(=O)N([C@H](C)CO)C[C@@H]1C	-0.3	0.4	x	x
O=C(Nc1nnc(C(F)(F)F)s1)c1ccc(Br)s1	16.5*	-1.6	-39.2	3.5
O=C(OCC(=O)N1CCCCC1)c1ccccc1SCC(=O)N1CCCCC1	15.9*	-1.6	-21.4	12.3
Cc1onc(-c2ccccc2)c1C(=O)Nc1ncc([N+](=O)[O-])s1	-0.9	1.1	-12.9	-1.5
SMILES	TcdB inh	BioA inh	PrP UTR inh	Y pestis TopoI
O=[N+]([O-])c1nn(-c2ccc3c(c2)OCCO3)n(O)c1=Nc1ccc(Cl)cc1	0.9	-1.1	14.1	0.6
CC(C)Sc1nnc(NC(=O)c2ccco2)s1	22.0*	-2.2	-39.8	3.6
COc1cc2c(c(OC)c1OC)-c1ccc(OC)c(=O)cc1C(NC(=O)c1ccccc1)CC2 (stereo unspecified)	1.6	x	56.2	-4.4
CC(Sc1nccn1C)C(=O)c1c(N)n(C)c(=O)n(C)c1=O (stereo unspecified)	24.4*	-1.7	-11.2	4.7
O=C(NCC[C@H]1CC[C@H](NS(=O)(=O)c2ccc(F)cc2)[C@@H](CO)O1)c1ccccc1F	0.2	x	x	x
COc1cc(C=NNC(=O)c2ccccc2-n2cccc2)ccc1O	13.1*	-1.0	0.7	-7.2
N/C(=N\N=C\c1ccc(O)cc1)c1nonc1N	28.4*	x	-103.2	3.6
CC(=O)Nc1ccc(N(C(=O)c2ccco2)C(C(=O)NC2CCCC2)c2cccs2)cc1 (stereo unspecified)	13.4*	x	-11.2	8.0
C[C@@H]1CN([C@@H](C)CO)C(=O)c2cc(/C=C/c3ccccc3)cnc2O[C@@H]1CN(C)C(=O)Nc1ccc(C(F)(F)F)cc1	-1.6	-2.7	x	x
CC(Sc1nc2ccccc2n1C)C(=O)Nc1ccc(N2CCOCC2)cc1 (stereo unspecified)	12.9*	x	-21.2	10.2
O=C(C[C@@H]1CC[C@@H]2[C@H](COC[C@H](O)CN2C(=O)c2ccccn2)O1)NC1CCC1	12.3*	-0.4	x	x
OC[C@@H]1CC[C@@H]2O[C@H](CCc3ccc(-c4ccccc4)cc3)[C@@H](n3cc(C4CC4)nn3)C[C@@H]2O1	-0.8	x	x	x
O=C(O)CCC1(CCC(=O)O)c2ccccc2-c2ccccc21	0.6	-7.5	-50.9	-13.2
NC(CSC(c1ccccc1)(c1ccccc1)c1ccccc1)C(=O)O (stereo unspecified)	-1.5	x	-37.7	2.5
COCCn1c(NC(=S)NC(=O)C2CC2)cc(=O)[nH]c1=O	23.0*	-3.3	-6.4	-10.6
C[C@@H]1CN([C@H](C)CO)C(=O)c2cc(C#CCN(C)C)cnc2O[C@H]1CN(C)Cc1ccc(-c2ccccc2)cc1	0.6	4.3	x	x
COc1ccc(-c2cc3cc(OC)c(OC)cc3cn2)cc1OC	0.6	x	-42.7	4.3
COc1ccccc1NC(=O)Nc1nnc(CC(=O)Nc2ccccc2C)s1	0.7	x	76.5*	1.7
COC(=O)c1ccc(CCc2cc(O)ccc2O)cc1	x	x	-33.3	-7.9
O=C(CN1C(=O)NC2(CCCc3ccccc32)C1=O)NCc1cccs1 (stereo unspecified)	15.0*	3.4	-19.6	2.1
COc1ccc(C=NNC(=O)c2cc(C)oc2C)cc1O	10.0*	0.2	-105.2	0.9
O=C(Nc1ccc(N2CCOCC2)cc1)c1cnccn1	0.7	4.0	44.3	2.7
O=S(=O)(NC1CCCCCCC1)c1ccc(F)cc1	12.3*	1.1	x	8.3
CCOC(=O)[C@@H]1[C@H]2COc3ccc(Br)cc3[C@@H]2N2C(=O)N(c3cccc(F)c3)C(=O)[C@]12C	10.7*	-0.8	-10.0	8.0
O=C(Nc1ccccc1)c1cccc(C(F)(F)F)c1	x	x	-11.8	-3.4
SMILES	TcdB inh	BioA inh	PrP UTR inh	Y pestis TopoI
Nc1nc(Nc2ccccc2)n[nH]1	12.9*	-0.8	-3.6	0.7
N#Cc1ccc(-c2ccc3c(c2)[C@@H]2[C@@H](CCN2C(=O)CN2CCOCC2)[C@H](CO)N3)cc1	0.1	x	x	x
Cc1ccc(S(=O)(=O)Oc2cccc(/C=N/Nc3ccc(C(=O)O)cc3)c2)cc1	11.1*	17.3	-7.0	-3.6
CO[C@H]1CN(C)C(=O)c2ccc(NC(=O)c3ccccc3F)cc2OC[C@@H](C)N(CC2CC2)C[C@H]1C	-1.2	0.3	x	x
CC(C(=O)O/N=C(\N)c1ccccn1)c1ccc([N+](=O)[O-])cc1 (stereo unspecified)	0.7	1.7	-11.7	-5.1
COC(=O)/C=C/C(=O)Nc1ccc(O)c(Cl)c1	31.0*	x	-17.1	-13.0
